# The whole screen tested about 5,500 compounds, of which about 2,000 (36%) were called active. Another 18% or so got no clear call; they are omitted. Some of the results follow. A number with no mark means an inactive call. No stated cut-off is given here; in the data, active means normalized growth mostly below about 0.91 (no sharp cut-off); inconclusive means no clear call, values can overlap the other calls; inactive means mostly above about 0.92.
# Test: chemical genetic growth profiling, strain panel (AID 1159580);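 further: tested at 20 µM; growth read once vehicle control cultures reached saturation at 30 °C; 1 = growth at the plate median or of vehicle wells; lower values mean less growth of the strain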
# Details: S. cerevisiae deletion strains, growth OD
structure (smiles),measurement,setting,value
Cc1ccc(S(=O)(=O)Nc2nc(-c3ccc(C)c(Cl)c3)c(C)s2)cc1,normalized growth,"locus YAR019C, strain CDC15, hits give low values",0.994
same,normalized growth,"locus YBL105C, strain PKC1, hits give low values",0.99
same,normalized growth,"locus YBR135W, strain CKS1, hits give low values",0.98
same,normalized growth,"locus YBR136W, strain MEC1, hits give low values",0.991
same,normalized growth,"locus YBR160W, strain CDC28, hits give low values",0.988
same,normalized growth,"locus YDL017W, strain CDC7, hits give low values",0.991
same,normalized growth,"locus YDL028C, strain MPS1, hits give low values",0.988
same,normalized growth,"locus YDL101C, strain DUN1, hits give low values",0.989
same,normalized growth,"locus YDL108W, strain KIN28, hits give low values",0.993
same,normalized growth,"locus YDL132W, strain cdc53, hits give low values",0.983
same,normalized growth,"locus YDL214C, strain PRR2, hits give low values",0.989
same,normalized growth,"locus YDR052C, strain DBF4, hits give low values",0.983
same,normalized growth,"locus YDR054C, strain cdc34, hits give low values",0.989
same,normalized growth,"locus YDR226W, strain ADK1, hits give low values",0.985
same,normalized growth,"locus YDR477W, strain SNF1, hits give low values",1.04
same,normalized growth,"locus YER123W, strain YCK3, hits give low values",1.02
same,normalized growth,"locus YER133W, strain GLC7, hits give low values",1.02
same,normalized growth,"locus YFL009W, strain cdc4, hits give low values",0.989
same,normalized growth,"locus YFL029C, strain CAK1, hits give low values",0.998
same,normalized growth,"locus YFR003C, strain YPI1, hits give low values",0.992
same,normalized growth,"locus YFR019W, strain FAB1, hits give low values",1.02
same,normalized growth,"locus YFR028C, strain CDC14, hits give low values",0.99
same,normalized growth,"locus YGR040W, strain KSS1, hits give low values",1.02
same,normalized growth,"locus YGR092W, strain DBF2, hits give low values",1.01
same,normalized growth,"locus YHR030C, strain SLT2, hits give low values",1.77 [resistant] (active)
same,normalized growth,"locus YHR079C, strain IRE1, hits give low values",2.3 [resistant] (active)
same,normalized growth,"locus YHR205W, strain SCH9, hits give low values",0.942
same,normalized growth,"locus YIL147C, strain SLN1, hits give low values",0.983
same,normalized growth,"locus YJL095W, strain BCK1, hits give low values",1.77 [resistant] (active)
same,normalized growth,"locus YJL128C, strain PBS2, hits give low values",0.925
same,normalized growth,"locus YJL157C, strain FAR1, hits give low values",1.02
same,normalized growth,"locus YJR016C, strain ILV3, hits give low values",0.979
same,normalized growth,"locus YJR066W, strain TOR1 (second series), hits give low values",1.04
same,normalized growth,"locus YKL048C, strain ELM1, hits give low values",0.986
same,normalized growth,"locus YKL067W, strain YNK1, hits give low values",0.997
same,normalized growth,"locus YKL101W, strain HSL1, hits give low values",0.981
same,normalized growth,"locus YKL193C, strain SDS22, hits give low values",0.986
same,normalized growth,"locus YKL203C, strain TOR2, hits give low values",1.08
same,normalized growth,"locus YLR113W, strain HOG1, hits give low values",1.41 [resistant] (active)
same,normalized growth,"locus YLR133W, strain CKI1, hits give low values",0.995
same,normalized growth,"locus YLR403W, strain SFP1, hits give low values",1.02
same,normalized growth,"locus YML070W, strain DAK1, hits give low values",0.99
same,normalized growth,"locus YMR001C, strain CDC5, hits give low values",0.988
same,normalized growth,"locus YMR205C, strain PFK2 (second series), hits give low values",0.987
same,normalized growth,"locus YMR277W, strain FCP1, hits give low values",0.992
same,normalized growth,"locus YNL006W, strain LST8, hits give low values",0.981
same,normalized growth,"locus YNL020C, strain ARK1, hits give low values",0.996
same,normalized growth,"locus YNL161W, strain CBK1, hits give low values",0.992
same,normalized growth,"locus YNL207W, strain RIO2, hits give low values",0.996
same,normalized growth,"locus YNL222W, strain SSU72, hits give low values",0.996
same,normalized growth,"locus YNL307C, strain MCK1 (second series), hits give low values",0.982
same,normalized growth,"locus YOL078W, strain AVO1, hits give low values",0.991
same,normalized growth,"locus YOL136C, strain PFK27, hits give low values",0.987
same,normalized growth,"locus YOR061W, strain CKA2, hits give low values",1.02
same,normalized growth,"locus YOR119C, strain RIO1, hits give low values",1.05
same,normalized growth,"locus YOR231W, strain MKK1, hits give low values",2.03 [resistant] (active)
same,normalized growth,"locus YOR329C, strain SCD5, hits give low values",0.985
same,normalized growth,"locus YPL031C, strain PHO85, hits give low values",1.02
same,normalized growth,"locus YPL153C, strain RAD53, hits give low values",1.01
same,normalized growth,"locus YPL204W, strain HRR25, hits give low values",1.03
same,normalized growth,"locus YPL209C, strain IPL1, hits give low values",0.986
same,normalized growth,"locus YPL256C, strain CLN2, hits give low values",1.74 [resistant] (active)
same,normalized growth,"locus YPR025C, strain CCL1, hits give low values",0.985
same,normalized growth,"locus YPR106W, strain ISR1, hits give low values",0.992
same,normalized growth,"locus YPR111W, strain DBF20, hits give low values",0.987
same,normalized growth,"strain NNK1, hits give low values",0.995
same,normalized growth,"strain TSCII, hits give low values",0.994
